Residual activity data for two compounds are collected here from ChEMBL document CHEMBL2218924, “A broad activity screen in support of a chemogenomic map for kinase signalling research and drug discovery” (Biochem J, 2013).

Test [1] addresses Serine/threonine-protein kinase 33 (Homo sapiens) (UniProt Q9BYT3). Particulars: at 1 µM.
Test [2] has the same target. Particulars: at 10 µM.
Test [3] addresses Serine/threonine-protein kinase PLK2 (Homo sapiens) (UniProt Q9NYY3). As to conditions: at 1 µM.
The target is the same in test [4]. Particulars: at 10 µM.
Test [5] addresses Tyrosine-protein kinase SYK (Homo sapiens) (UniProt P43405). As to conditions: at 1 µM.
Test [6] shares this target. Particulars: at 10 µM.
The target of test [7] is T1, Mitogen-activated protein kinase kinase kinase 7 (Homo sapiens) (UniProt O43318).
T1 sequence (whole entry): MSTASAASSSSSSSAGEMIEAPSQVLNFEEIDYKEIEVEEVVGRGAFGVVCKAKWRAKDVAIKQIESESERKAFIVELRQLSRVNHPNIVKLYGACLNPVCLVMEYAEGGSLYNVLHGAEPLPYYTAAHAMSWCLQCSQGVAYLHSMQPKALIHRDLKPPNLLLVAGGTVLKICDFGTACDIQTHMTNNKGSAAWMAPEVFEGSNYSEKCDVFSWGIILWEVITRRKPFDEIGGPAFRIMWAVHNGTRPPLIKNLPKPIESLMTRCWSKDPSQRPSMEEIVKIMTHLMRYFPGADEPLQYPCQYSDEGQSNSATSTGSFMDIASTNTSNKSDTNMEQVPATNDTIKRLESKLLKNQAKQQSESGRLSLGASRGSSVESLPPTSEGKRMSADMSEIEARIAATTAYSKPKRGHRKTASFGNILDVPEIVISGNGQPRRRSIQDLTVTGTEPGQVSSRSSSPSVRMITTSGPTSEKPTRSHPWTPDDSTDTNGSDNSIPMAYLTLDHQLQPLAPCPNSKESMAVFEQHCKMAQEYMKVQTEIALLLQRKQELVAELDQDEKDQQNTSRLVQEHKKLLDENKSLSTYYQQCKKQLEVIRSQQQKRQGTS
Particulars: at 1 µM.

The target in test [8] is T1, Mitogen-activated protein kinase kinase kinase 7 (Homo sapiens). As to conditions: at 10 µM.
Test [9] has as its target T2, Serine/threonine-protein kinase TAO1 (Homo sapiens) (UniProt Q7L7X3).
T2 sequence (whole entry): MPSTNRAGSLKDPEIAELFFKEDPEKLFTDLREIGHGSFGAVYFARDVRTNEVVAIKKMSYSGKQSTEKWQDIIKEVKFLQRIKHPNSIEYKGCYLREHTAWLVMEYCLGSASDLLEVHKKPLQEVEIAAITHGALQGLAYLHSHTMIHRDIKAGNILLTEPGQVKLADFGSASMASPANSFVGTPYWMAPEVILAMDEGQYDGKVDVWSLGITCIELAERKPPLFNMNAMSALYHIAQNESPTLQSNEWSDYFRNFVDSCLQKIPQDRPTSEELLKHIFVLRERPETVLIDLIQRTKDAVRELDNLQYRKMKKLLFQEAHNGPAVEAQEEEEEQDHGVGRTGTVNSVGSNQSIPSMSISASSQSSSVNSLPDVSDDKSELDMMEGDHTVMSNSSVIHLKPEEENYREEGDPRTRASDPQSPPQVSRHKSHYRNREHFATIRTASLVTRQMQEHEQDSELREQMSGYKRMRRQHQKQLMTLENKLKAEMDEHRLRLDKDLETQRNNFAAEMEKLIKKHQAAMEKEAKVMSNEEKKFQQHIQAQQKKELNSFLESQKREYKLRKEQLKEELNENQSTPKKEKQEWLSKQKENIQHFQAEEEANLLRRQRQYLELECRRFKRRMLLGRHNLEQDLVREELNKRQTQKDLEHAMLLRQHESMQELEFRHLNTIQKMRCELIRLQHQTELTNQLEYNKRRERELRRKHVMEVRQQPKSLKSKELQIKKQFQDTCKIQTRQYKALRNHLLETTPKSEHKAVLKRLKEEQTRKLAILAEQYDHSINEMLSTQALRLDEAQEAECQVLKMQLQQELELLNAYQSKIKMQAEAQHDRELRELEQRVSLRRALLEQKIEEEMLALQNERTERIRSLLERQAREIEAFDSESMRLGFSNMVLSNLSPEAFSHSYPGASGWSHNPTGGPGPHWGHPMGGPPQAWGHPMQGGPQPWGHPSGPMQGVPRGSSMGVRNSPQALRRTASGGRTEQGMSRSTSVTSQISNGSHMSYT
Particulars: at 1 µM.

Test [10] concerns the target T2, Serine/threonine-protein kinase TAO1 (Homo sapiens). Particulars: at 10 µM.
In test [11] the target is T3, Serine/threonine-protein kinase TAO2 (Homo sapiens) (UniProt Q9UL54).
T3 sequence (whole entry): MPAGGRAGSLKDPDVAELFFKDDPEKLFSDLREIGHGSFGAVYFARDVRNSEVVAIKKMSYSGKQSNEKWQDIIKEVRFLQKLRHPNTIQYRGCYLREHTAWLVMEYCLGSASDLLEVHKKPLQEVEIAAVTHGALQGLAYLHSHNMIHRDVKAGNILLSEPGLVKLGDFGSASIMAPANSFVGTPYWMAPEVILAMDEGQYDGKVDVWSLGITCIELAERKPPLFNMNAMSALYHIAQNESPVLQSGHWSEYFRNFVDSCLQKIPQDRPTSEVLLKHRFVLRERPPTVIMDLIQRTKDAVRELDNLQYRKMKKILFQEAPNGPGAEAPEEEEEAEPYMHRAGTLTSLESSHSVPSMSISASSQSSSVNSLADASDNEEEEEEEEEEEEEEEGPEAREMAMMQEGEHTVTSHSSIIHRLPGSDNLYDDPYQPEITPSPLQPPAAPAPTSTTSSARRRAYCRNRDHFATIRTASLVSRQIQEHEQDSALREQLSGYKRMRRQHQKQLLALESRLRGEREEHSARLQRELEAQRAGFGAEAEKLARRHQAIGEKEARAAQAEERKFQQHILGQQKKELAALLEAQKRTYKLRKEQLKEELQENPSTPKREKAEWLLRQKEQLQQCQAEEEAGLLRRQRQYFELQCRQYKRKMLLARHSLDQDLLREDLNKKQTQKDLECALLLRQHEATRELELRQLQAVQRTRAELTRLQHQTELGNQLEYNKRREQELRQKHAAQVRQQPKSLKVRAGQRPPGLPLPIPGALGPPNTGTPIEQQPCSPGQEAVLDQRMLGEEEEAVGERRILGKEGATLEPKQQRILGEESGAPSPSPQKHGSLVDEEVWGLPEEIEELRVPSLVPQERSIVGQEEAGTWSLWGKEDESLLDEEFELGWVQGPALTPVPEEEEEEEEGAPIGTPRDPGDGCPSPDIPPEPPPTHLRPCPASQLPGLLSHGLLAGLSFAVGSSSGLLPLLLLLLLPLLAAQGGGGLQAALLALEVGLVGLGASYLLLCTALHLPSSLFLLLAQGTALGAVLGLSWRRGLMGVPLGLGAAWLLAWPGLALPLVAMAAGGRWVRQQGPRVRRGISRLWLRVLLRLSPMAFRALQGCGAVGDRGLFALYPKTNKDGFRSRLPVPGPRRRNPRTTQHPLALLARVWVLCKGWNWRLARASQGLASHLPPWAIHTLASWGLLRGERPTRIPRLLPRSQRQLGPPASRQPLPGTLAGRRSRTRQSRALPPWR
As to conditions: at 1 µM.

Test [12] has as its target T3, Serine/threonine-protein kinase TAO2 (Homo sapiens). As to conditions: at 10 µM.
Test [13] concerns the target T4, Serine/threonine-protein kinase TAO3 (Homo sapiens) (UniProt Q9H2K8).
T4 sequence (whole entry): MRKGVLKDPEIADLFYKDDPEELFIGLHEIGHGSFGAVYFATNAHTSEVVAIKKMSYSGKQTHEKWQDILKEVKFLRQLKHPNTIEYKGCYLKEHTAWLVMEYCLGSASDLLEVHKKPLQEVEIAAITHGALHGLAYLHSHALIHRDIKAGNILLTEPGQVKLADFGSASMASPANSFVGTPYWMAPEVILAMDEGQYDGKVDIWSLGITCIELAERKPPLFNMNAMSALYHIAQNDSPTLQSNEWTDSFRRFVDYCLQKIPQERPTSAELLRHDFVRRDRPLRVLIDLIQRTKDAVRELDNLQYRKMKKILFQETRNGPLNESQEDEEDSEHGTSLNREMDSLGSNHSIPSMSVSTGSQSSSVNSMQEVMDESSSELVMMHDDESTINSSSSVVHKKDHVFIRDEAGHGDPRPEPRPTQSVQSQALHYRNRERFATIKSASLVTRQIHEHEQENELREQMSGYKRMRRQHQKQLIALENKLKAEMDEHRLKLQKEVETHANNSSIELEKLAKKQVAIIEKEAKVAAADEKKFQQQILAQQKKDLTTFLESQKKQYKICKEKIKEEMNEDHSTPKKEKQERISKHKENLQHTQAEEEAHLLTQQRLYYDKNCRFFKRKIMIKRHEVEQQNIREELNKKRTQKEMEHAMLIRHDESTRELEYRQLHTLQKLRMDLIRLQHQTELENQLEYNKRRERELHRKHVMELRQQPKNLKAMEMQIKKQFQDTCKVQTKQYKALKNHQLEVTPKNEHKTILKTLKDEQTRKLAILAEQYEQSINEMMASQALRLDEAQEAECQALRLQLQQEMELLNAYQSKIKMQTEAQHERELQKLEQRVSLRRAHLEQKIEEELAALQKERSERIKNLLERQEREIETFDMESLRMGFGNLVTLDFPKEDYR
Particulars: at 1 µM.

In test [14] the target is T4, Serine/threonine-protein kinase TAO3 (Homo sapiens). Particulars: at 10 µM.
Test [15] deals with T5, Serine/threonine-protein kinase TBK1 (Homo sapiens) (UniProt Q9UHD2).
T5 sequence (whole entry): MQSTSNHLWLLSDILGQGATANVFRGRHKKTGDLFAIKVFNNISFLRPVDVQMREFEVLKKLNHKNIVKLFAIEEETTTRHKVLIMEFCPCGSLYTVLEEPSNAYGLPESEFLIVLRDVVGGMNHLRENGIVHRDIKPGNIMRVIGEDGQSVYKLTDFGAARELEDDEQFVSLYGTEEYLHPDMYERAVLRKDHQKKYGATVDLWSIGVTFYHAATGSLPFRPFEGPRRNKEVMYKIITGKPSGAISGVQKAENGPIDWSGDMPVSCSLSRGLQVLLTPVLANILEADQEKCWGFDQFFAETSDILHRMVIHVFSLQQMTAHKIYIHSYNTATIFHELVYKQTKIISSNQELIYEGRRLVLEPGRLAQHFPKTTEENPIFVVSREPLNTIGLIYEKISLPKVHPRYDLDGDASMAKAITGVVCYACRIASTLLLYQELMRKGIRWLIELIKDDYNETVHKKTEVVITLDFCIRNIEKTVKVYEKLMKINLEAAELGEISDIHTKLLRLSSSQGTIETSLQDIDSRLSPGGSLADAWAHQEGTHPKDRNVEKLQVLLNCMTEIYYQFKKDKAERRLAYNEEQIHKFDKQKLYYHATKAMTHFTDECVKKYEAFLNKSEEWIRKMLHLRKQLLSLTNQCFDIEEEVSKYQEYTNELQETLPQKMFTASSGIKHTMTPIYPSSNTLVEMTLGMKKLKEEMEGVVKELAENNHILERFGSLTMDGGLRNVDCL
As to conditions: at 1 µM.

Test [16] deals with T5, Serine/threonine-protein kinase TBK1 (Homo sapiens). As to conditions: at 10 µM.
Test [17] has as its target T6, TGF-beta receptor type-1 (Homo sapiens) (UniProt P36897).
T6 sequence (whole entry): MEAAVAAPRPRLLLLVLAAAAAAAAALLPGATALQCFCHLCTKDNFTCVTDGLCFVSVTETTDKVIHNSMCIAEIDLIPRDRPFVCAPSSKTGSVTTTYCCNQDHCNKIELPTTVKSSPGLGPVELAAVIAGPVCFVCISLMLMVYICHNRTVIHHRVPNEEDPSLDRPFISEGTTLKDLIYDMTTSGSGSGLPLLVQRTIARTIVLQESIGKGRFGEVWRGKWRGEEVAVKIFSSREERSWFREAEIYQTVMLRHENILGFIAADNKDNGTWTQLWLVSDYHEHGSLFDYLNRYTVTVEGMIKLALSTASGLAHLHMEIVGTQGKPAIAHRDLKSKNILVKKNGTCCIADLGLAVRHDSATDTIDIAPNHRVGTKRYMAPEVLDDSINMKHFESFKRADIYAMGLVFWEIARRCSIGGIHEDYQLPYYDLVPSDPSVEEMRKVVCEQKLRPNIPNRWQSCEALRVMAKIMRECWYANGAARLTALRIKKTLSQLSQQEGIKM
As to conditions: at 1 µM.

The target of test [18] is T6, TGF-beta receptor type-1 (Homo sapiens). As to conditions: at 10 µM.
In test [19] the target is Insulin-like growth factor 1 receptor (Homo sapiens) (UniProt P08069). Particulars: at 1 µM.
Sequence of Insulin-like growth factor 1 receptor (Homo sapiens) (P08069 31-736 limits assumed): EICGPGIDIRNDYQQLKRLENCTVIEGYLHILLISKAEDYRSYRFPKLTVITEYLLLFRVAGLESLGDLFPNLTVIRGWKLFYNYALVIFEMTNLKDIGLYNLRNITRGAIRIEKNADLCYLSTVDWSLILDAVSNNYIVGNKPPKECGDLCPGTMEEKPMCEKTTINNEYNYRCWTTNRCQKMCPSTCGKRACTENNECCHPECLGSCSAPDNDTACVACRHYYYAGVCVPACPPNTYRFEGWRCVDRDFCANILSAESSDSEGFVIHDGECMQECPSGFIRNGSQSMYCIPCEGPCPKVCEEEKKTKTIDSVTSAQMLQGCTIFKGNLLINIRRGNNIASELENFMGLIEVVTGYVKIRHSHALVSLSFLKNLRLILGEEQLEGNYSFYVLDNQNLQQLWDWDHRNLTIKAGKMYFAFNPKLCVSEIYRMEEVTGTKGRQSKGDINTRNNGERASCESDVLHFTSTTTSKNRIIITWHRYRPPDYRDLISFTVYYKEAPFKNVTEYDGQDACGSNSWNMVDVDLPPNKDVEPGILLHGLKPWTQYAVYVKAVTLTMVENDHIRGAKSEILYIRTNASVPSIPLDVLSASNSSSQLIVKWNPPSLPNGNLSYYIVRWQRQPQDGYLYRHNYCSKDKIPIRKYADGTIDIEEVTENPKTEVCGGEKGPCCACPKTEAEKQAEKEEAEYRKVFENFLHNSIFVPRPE
Sequence of Insulin-like growth factor 1 receptor (Homo sapiens) (P08069 741-1367 limits assumed): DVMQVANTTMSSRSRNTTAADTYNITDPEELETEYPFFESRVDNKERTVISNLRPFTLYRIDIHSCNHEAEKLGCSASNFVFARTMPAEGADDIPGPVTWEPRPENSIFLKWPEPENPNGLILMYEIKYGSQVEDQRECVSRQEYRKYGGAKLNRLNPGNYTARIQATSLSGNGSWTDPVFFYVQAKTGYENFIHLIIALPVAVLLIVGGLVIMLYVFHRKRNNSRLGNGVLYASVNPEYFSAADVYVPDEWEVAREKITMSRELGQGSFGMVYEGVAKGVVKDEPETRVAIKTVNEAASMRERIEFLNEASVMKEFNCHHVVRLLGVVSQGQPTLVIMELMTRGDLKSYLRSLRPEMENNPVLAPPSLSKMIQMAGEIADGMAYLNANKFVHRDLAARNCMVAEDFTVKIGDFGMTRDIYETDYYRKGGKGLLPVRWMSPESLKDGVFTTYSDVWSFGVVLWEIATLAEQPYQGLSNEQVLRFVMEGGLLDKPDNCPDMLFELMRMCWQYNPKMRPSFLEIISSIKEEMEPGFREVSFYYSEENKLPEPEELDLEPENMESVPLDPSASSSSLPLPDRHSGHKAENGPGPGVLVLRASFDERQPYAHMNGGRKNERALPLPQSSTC
Test [20] shares this target. As to conditions: at 10 µM.

Sequence of Serine/threonine-protein kinase 33 (Homo sapiens) (Q9BYT3 whole entry, looked up): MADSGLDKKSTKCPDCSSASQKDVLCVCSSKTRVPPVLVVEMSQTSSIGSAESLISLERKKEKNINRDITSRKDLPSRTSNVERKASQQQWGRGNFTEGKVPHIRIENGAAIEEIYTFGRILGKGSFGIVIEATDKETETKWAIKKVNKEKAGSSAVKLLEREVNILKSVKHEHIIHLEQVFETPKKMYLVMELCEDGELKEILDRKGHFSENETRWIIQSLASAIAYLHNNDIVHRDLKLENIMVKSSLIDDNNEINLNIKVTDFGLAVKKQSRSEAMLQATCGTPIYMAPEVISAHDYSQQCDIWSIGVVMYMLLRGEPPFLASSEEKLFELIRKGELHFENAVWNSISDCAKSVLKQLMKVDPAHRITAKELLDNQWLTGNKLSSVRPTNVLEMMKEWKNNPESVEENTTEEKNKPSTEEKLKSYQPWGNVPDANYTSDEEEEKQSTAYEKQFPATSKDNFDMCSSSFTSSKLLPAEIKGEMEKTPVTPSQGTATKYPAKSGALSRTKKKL
Sequence of Serine/threonine-protein kinase PLK2 (Homo sapiens) (Q9NYY3 whole entry, looked up): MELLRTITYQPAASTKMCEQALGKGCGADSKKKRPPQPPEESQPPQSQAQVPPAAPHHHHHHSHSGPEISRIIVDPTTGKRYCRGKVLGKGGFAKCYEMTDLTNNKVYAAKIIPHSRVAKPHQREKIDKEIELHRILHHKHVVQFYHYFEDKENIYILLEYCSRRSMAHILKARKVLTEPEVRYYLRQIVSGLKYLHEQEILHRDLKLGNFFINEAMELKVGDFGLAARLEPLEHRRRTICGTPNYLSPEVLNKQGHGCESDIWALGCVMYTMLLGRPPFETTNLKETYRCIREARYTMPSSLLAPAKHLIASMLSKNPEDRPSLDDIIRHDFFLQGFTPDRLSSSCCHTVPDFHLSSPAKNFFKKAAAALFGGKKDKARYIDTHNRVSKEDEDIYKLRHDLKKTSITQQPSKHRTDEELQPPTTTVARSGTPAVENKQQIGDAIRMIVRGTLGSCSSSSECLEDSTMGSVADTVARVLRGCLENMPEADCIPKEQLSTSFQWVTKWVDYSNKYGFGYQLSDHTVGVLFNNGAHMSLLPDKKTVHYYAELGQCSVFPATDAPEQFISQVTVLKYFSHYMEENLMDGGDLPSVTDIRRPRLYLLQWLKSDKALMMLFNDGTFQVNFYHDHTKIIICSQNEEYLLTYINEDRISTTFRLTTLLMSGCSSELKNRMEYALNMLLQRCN

On to `O=[N+]([O-])/C=C/c1ccc2c(c1)OCO2`, for which the residual activity in test [1] turned out to be 93%; in test [2] it was 89%; in test [3], 102%; in [4], 102%; in test [5] it was 123%; in test [6], 82%. Also, the residual activity amounted to 92% in [7]; 90% in test [8]; 101% in test [9]; 98% in test [10]; 107% in test [11]; 81% in test [12]. In addition, the residual activity in test [13] amounted to 90%; in test [14], 100%; in test [15], 87%; in [16], 81%; in [17], 90%; in [18], 101%. The results for the residual activity in [19] and in test [20] were 103% and 91%, respectively.

As for `O=C1NC(=O)c2c1c1c3ccccc3n3c1c1c2c2ccccc2n1C1CCC3O1`, the residual activity in [5] worked out at 90%; in test [6] it was 80%; in test [7], 88%; in test [8], 89%; in [9], 75%; in test [10], 69%. In addition, the residual activity in test [13] was found to be 96%; in test [14], 94%; in test [15], 54%; in test [16], 62%.
